These results are taken from PubChem BioAssay (NCI).

The nature of assay [1]: NCI Yeast Anticancer Drug Screen. Data for the rad50 strain (AID 155).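 Further: 0% = growth of vehicle-only cultures of the same strain.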 Particulars: S. cerevisiae rad50 strain growth inhibition, hits give high values. In outline:
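Growth of the mutant yeast was measured after compound exposure and referenced to vehicle-treated cultures.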

A short description of assay [2]: NCI Yeast Anticancer Drug Screen. Data for the mec2-1 strain (AID 157). The following applies: S. cerevisiae mec2-1 strain, hits give high values. In outline:
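Cells of the genetically defined mec2-1 yeast strain are incubated with test compound. Inhibition of growth is calculated against vehicle-treated controls.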

Assay [3] in a line: NCI Yeast Anticancer Drug Screen. Data for the sgs1 mgt1 strain (AID 161).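 Further: 0% = growth of cultures given vehicle only.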 The following applies: S. cerevisiae sgs1 mgt1 strain, hits give high values. A digest of the protocol: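 Test agents were incubated with a DNA-repair-mutant yeast strain. Growth was then read and compared against vehicle-treated controls.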
The nature of assay [4]: NCI Yeast Anticancer Drug Screen. Data for the cln2 rad14 strain (AID 165).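 Further: 0% = growth equal to vehicle treated cultures.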 The following applies: S. cerevisiae cln2 rad14 strain, hits give high values. In outline: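 The screen exposed genetically defined yeast (cln2 rad14) to test compounds and scored growth inhibition relative to vehicle-treated controls.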
Assay [5] can be described thus: NCI Yeast Anticancer Drug Screen. Data for the bub3 strain (AID 167). The following applies: S. cerevisiae bub3 mutant strain, hits give high values. In outline: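 Whole-cell yeast assay. The mutant strain was incubated with compounds, and growth inhibition was determined by comparison with vehicle-treated cells.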
The nature of assay [6]: NCI Yeast Anticancer Drug Screen. Data for the mlh1 rad18 strain (AID 175). Particulars: S. cerevisiae mlh1 rad18 strain growth inhibition, hits give high values. In outline: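 Compound-treated yeast growth, normalised to vehicle controls. Strain bears defined DNA repair mutations.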
The mark [7] stands for this setting: at 5.0 µM (retest, dose inferred, filed as 0.5).
The mark [8] stands for this setting: at 50.0 µM (retest, dose inferred, filed as 5.0).

This is part of a sample that, as a whole, favours compounds with a hit. Of some 79,000 tested, about 15% had one in any assay. Unmarked numbers belong to inactive results. Active and inactive are the calls of the source. No stated cut-off is given here; in the data, active means growth inhibition above about 70%; inactive means the rest.

Turning to `CCCCN(CCCC)C(=O)c1ccc(Cl)cc1Cl`, the growth inhibition was 7% in assay [1] (setting [7]); 97% (active) in assay [1] (setting [8]); 98.5% (active) in assay [1] (at 50.0 µM); 7% in assay [2] (setting [7]); 98% (active) in assay [2] (setting [8]); 97.7% (active) in assay [2] (at 50.0 µM). For the same compound, the growth inhibition was 6% in assay [3] (setting [7]); 97% (active) in assay [3] (setting [8]); 98.4% (active) in assay [3] (at 50.0 µM); 11% in assay [4] (setting [7]); 87% (active) in assay [4] (setting [8]); 96.2% (active) in assay [4] (at 50.0 µM). Also, the growth inhibition in assay [5] (setting [7]) is 26%; in assay [5] (setting [8]), 90% (active); in assay [5] (at 50.0 µM) it was 96.5% (active); in assay [6] (setting [7]), 13%; in assay [6] (setting [8]), 97% (active); in assay [6] (at 50.0 µM) it was 98.3% (active).
Take `COc1ccc(C2C3CCCC(C3=O)C(c3ccc(OC)cc3)N2N=O)cc1` (configuration not stated): the growth inhibition in assay [1] (setting [7]) is 0%; in assay [1] (setting [8]) it was 68%; in assay [1] (at 50.0 µM), 84% (active); in assay [2] (setting [7]), 11%; in assay [2] (setting [8]), 64%; in assay [2] (at 50.0 µM), 86.9% (active). Further, the growth inhibition in assay [3] (setting [7]) is -4%; in assay [3] (setting [8]), 77% (active); in assay [3] (at 50.0 µM) it was 59.5%; in assay [4] (setting [7]) it was -6%; in assay [4] (setting [8]), 71% (active); in assay [4] (at 50.0 µM) it was 88.8% (active). The growth inhibition is -2% in assay [5] (setting [7]); 72% (active) in assay [5] (setting [8]); 85.2% (active) in assay [5] (at 50.0 µM); -3% in assay [6] (setting [7]); 77% (active) in assay [6] (setting [8]); 96.5% (active) in assay [6] (at 50.0 µM).
For the compound `COC(=O)c1nnn(-c2ccc(S(N)(=O)=O)cc2)c1C(=O)c1ccc(Cl)c(Cl)c1`, the growth inhibition in assay [1] (setting [7]) is 1%; in assay [1] (setting [8]), 98% (active); in assay [1] (at 50.0 µM) it was 98.5% (active); in assay [2] (setting [7]) it was 22%; in assay [2] (setting [8]), 99% (active); in assay [2] (at 50.0 µM), 98% (active). Besides, the growth inhibition in assay [3] (setting [7]) is 20%; in assay [3] (setting [8]) it was 99% (active); in assay [3] (at 50.0 µM), 98.2% (active); in assay [4] (setting [7]), 19%; in assay [4] (setting [8]), 98% (active); in assay [4] (at 50.0 µM), 96% (active). In addition, the growth inhibition in assay [5] (setting [7]) was 30%; in assay [5] (setting [8]), 99% (active); in assay [5] (at 50.0 µM), 94.8% (active); in assay [6] (setting [7]), 22%; in assay [6] (setting [8]) it was 99% (active); in assay [6] (at 50.0 µM), 98.3% (active).
Take `CCOc1ccc(Nc2nc(C)c(C(=O)/C=C/c3ccc(Cl)cc3Cl)s2)cc1`: the growth inhibition in assay [1] (setting [7]) is 25%; in assay [1] (setting [8]), 25%; in assay [1] (at 50.0 µM), 71.1% (active); in assay [2] (setting [7]), -6%; in assay [2] (setting [8]), -6%; in assay [2] (at 50.0 µM), 31.9%. In addition, the growth inhibition in assay [3] (setting [7]) was 8%; in assay [3] (setting [8]) it was 8%; in assay [3] (at 50.0 µM) it was 33%; in assay [4] (setting [7]), 6%; in assay [4] (setting [8]), 6%; in assay [4] (at 50.0 µM), 48.4%. For the same compound, the growth inhibition in assay [5] (setting [7]) is 6%; in assay [5] (setting [8]), 6%; in assay [5] (at 50.0 µM), 55.5%; in assay [6] (setting [7]), 20%; in assay [6] (setting [8]), 20%; in assay [6] (at 50.0 µM) it was 17.6%.
On to `CC(C)=CCC/C(C)=C/CC/C(C)=C/CSc1ccccc1C(=O)O`, for which the growth inhibition was 22% in assay [1] (setting [7]); 17% in assay [1] (setting [8]); 76.3% (active) in assay [1] (at 50.0 µM); 10% in assay [2] (setting [7]); 14% in assay [2] (setting [8]); 75.8% (active) in assay [2] (at 50.0 µM). Further, the growth inhibition in assay [3] (setting [7]) was 14%; in assay [3] (setting [8]) it was 10%; in assay [3] (at 50.0 µM), 54.5%; in assay [4] (setting [7]), 8%; in assay [4] (setting [8]) it was 20%; in assay [4] (at 50.0 µM) it was 10.2%. Moreover, the growth inhibition is 18% in assay [5] (setting [7]); 19% in assay [5] (setting [8]); 62.2% in assay [5] (at 50.0 µM); 22% in assay [6] (setting [7]); 18% in assay [6] (setting [8]); 41.5% in assay [6] (at 50.0 µM).
Take `C=CC1(c2ccc(OC)cc2)OCCCO1`: the growth inhibition was -11% in assay [1] (setting [7]); 99% (active) in assay [1] (setting [8]); 89.7% (active) in assay [1] (at 50.0 µM); -13% in assay [2] (setting [7]); 99% (active) in assay [2] (setting [8]); 92.4% (active) in assay [2] (at 50.0 µM). The growth inhibition in assay [3] (setting [7]) is -16%; in assay [3] (setting [8]), 99% (active); in assay [3] (at 50.0 µM) it was 87.5% (active); in assay [4] (setting [7]), 27%; in assay [4] (setting [8]), 99% (active); in assay [4] (at 50.0 µM), 88.7% (active). In addition, the growth inhibition in assay [5] (setting [7]) was -27%; in assay [5] (setting [8]) it was 100% (active); in assay [5] (at 50.0 µM) it was 90.8% (active); in assay [6] (setting [7]), -16%; in assay [6] (setting [8]) it was 97% (active); in assay [6] (at 50.0 µM), 89% (active).
Regarding `COc1ccc(Oc2c(OC)cc(NCCCCCNC(C)C)c3ncccc23)cc1`, the growth inhibition was 26% in assay [1] (setting [7]); 72% (active) in assay [1] (setting [8]); 91.9% (active) in assay [1] (at 50.0 µM); 13% in assay [2] (setting [7]); 52% in assay [2] (setting [8]); 67.9% in assay [2] (at 50.0 µM). In addition, the growth inhibition in assay [3] (setting [7]) is 37%; in assay [3] (setting [8]), 85% (active); in assay [3] (at 50.0 µM), 93.7% (active); in assay [4] (setting [7]), 19%; in assay [4] (setting [8]), 48%; in assay [4] (at 50.0 µM), 57.8%. For the same compound, the growth inhibition in assay [5] (setting [7]) was 29%; in assay [5] (setting [8]), 69%; in assay [5] (at 50.0 µM), 81% (active); in assay [6] (setting [7]), 19%; in assay [6] (setting [8]), 52%; in assay [6] (at 50.0 µM) it was 89.8% (active).
For `FC(F)(F)c1cccc(COCCN2CCN(Cc3cccc(C(F)(F)F)c3)CC2)c1`, the growth inhibition in assay [1] (setting [7]) is 36%; in assay [1] (setting [8]) it was 98% (active); in assay [1] (at 50.0 µM), 97.7% (active); in assay [2] (setting [7]) it was 26%; in assay [2] (setting [8]), 98% (active); in assay [2] (at 50.0 µM), 99.1% (active). The growth inhibition in assay [3] (setting [7]) was 46%; in assay [3] (setting [8]), 99% (active); in assay [3] (at 50.0 µM), 99.1% (active); in assay [4] (setting [7]), 33%; in assay [4] (setting [8]), 99% (active); in assay [4] (at 50.0 µM), 96.5% (active). Further, the growth inhibition in assay [5] (setting [7]) was 29%; in assay [5] (setting [8]) it was 98% (active); in assay [5] (at 50.0 µM), 98.2% (active); in assay [6] (setting [7]), 21%; in assay [6] (setting [8]), 98% (active); in assay [6] (at 50.0 µM) it was 99% (active).
Consider `O=C(CCCN1CCC(C(O)c2ccc(F)cc2)CC1)c1ccc(F)cc1` (configuration not stated), for which the growth inhibition in assay [1] (setting [7]) is 37%; in assay [1] (setting [8]), 86% (active); in assay [1] (at 50.0 µM) it was 71.5% (active); in assay [2] (setting [7]), 33%; in assay [2] (setting [8]) it was 78% (active); in assay [2] (at 50.0 µM) it was 69.5%. Besides, the growth inhibition in assay [3] (setting [7]) was 47%; in assay [3] (setting [8]) it was 95% (active); in assay [3] (at 50.0 µM), 79.8% (active); in assay [4] (setting [7]) it was 47%; in assay [4] (setting [8]) it was 87% (active); in assay [4] (at 50.0 µM), 68%. Also, the growth inhibition in assay [5] (setting [7]) was 53%; in assay [5] (setting [8]) it was 97% (active); in assay [5] (at 50.0 µM), 75.8% (active); in assay [6] (setting [7]) it was 62%; in assay [6] (setting [8]), 89% (active); in assay [6] (at 50.0 µM), 68.5%.
